Source: the supplement of paper PMC10338343
± gives the standard deviation.

What was measured:
[1] = tested on: MILI (PIWIL2) piRISC loaded with piRNA #1 (26 nt); assay: pre-steady-state target cleavage rate (min^-1); guide: piRNA #1 5'p-UGAGGUAGUAGGUUGUAUAGUAUCCA; higher = faster piRNA-guided slicing of the target; details: auxiliary factor: 500 nM mouse GTSF1;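 note: 1 nM active piRISC with 0.1 nM target library at 33 °C single turnover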
Method in brief: (§1)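 The pre-steady-state cleavage rate was derived from a burst-and-steady-state fit of Cleave-'n-Seq data. For these assays, 1 nM active affinity-purified piRISC loaded with a single synthetic guide was mixed with […] a transcribed, DNA-blocked target RNA library in HEPES–potassium acetate buffer at 33 °C, with or without 500 nM GTSF1 partner protein, for 0–8 or 0–960 min. Sequencing counts of uncleaved targets were normalised to depth and to weakly complementary targets, and k3 was capped at 0.0001 min^-1 after three trials were pooled.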

[2] = tested on: EfPiwi piRISC loaded with piRNA #1 (26 nt); assay: pre-steady-state target cleavage rate (min^-1); auxiliary factor: 500 nM Ephydatia muelleri Gtsf1; guide: piRNA #1 5'p-UGAGGUAGUAGGUUGUAUAGUAUCCA; MIWI and MILI are mouse PIWI proteins and EfPiwi is from a freshwater sponge; tags in brackets are library labels; higher = faster piRNA-guided slicing of the target
Method in brief: as §1

Sequence | pre-steady-state target cleavage rate [1] | pre-steady-state target cleavage rate [2]
GGAGAGGAUACUAUACAACCUACUUACCUCA | 0.162 ± 0.015 | 0.00951 ± 0.004
GGAGACGAUACUAUACAACCUACUUACCUCA | 0.169 ± 0.014 | 0.0069 ± 0.0023
GGAGAGGAUACUUUACAACCAACUACCUCA | 0.00433 ± 0.0019 | 0.00291 ± 0.0016
GGAGAGGAUACUAUACAACAUACUACCUCA | 0.0488 ± 0.0058 | 0.0063 ± 0.0023
GGAGACCUAACUAUACAACCUACUACCCCA | 0.195 ± 0.058 | 0.00474 ± 0.0039
GGAGAGGAUAGCUAUACAACCUACUACCUCA | 0.035 ± 0.0046 | 0.0146 ± 0.0073
GGAGACCAUACUAUACUACCUACUUCCUCA | 0.0579 ± 0.011 | 0.00301 ± 0.0023
GGAGACCUAACUAAACAACCUACUACCUCA | 0.0743 ± 0.017 | 0.00631 ± 0.0031
GGAGAGGAAACUAUACAACCUACAACCUCA | 0.122 ± 0.03 | 0.00279 ± 0.0019
GGAGACCUAACUACACAACCUACUACCUCA | 0.166 ± 0.039 | 0.00487 ± 0.0033
GGAGUGGAUACUAUACAACCUACAACCUCA | 0.0801 ± 0.011 | 0.00468 ± 0.0018
GGAGACGAUACUAUACAACGUACUAGCUCA | 0.00418 ± 0.0035 | 0.00363 ± 0.0015
GGAGACGAUACUAAACAACCUAGUACCUCA | 0.049 ± 0.0087 | 0.00281 ± 0.0023
GGAGUGGAUACUAUACAACCUACUUACCUCA | 0.133 ± 0.011 | 0.00852 ± 0.0034
GGAGUGGAUACUGAUACAACCUACUACCUCA | 0.144 ± 0.01 | 0.0129 ± 0.0062
GGAGACCUAACAAUACAACCUACUACCUCA | 0.0822 ± 0.019 | 0.00868 ± 0.0037
GGAGACGUUACUAUACAACCAACUACCUCA | 0.0041 ± 0.002 | 0.00407 ± 0.0025
GGAGACCAUACUAUACAACCAACUACCUCA | 0.00362 ± 0.0025 | 0.00627 ± 0.0022
GGAGUGGUUACUAUACAACCUACUAGCUCA | 0.0259 ± 0.0059 | 0.00221 ± 0.001
GGAGACCAUACUAUACUACCUACUACCACA | 0.217 ± 0.021 | 0.0069 ± 0.0053

Sequence | pre-steady-state target cleavage rate [1] | pre-steady-state target cleavage rate [2]
GGAGACGAUAGUAUACAACCUACAACCUCA | 0.106 ± 0.011 | 0.00195 ± 0.0018
GGAGACCAUACUAUACAACCUACCACCUCA | 0.0975 ± 0.015 | 0.00474 ± 0.0033
GGAGAGGAUACUAUACAACCUACUACCUUCA | 0.178 ± 0.016 | 0.104 ± 0.039
GGAGACGAUUCUAAACAACCUACUACCUCA | 0.168 ± 0.012 | 0.00926 ± 0.0045
GGAGACCUAUGUAAUACAACCUACUACCUCA | 0.0179 ± 0.0049 | 0.00412 ± 0.0028
GGAGACCAUACUAUACAACCUACUAGGAGA [g6:g23:cont:t1A] | 0.00402 ± 0.0038 | 0.00788 ± 0.0042
GGAGACCUAUGUAUACAACCUAGUACCUCA | 0.00921 ± 0.0021 | 0.00291 ± 0.0029
GGAGACCUAUCUAUACAUCCUACUACCUGA | 0.0957 ± 0.022 | 0.00459 ± 0.0036
GGAGUGGAUACUAUACAACCUACUACACUCA | 0.128 ± 0.018 | 0.00464 ± 0.0021
GGAGACGAUACUAUACAACGUACUACCUCA | 0.0266 ± 0.0047 | 0.00525 ± 0.0016
GGAGUCGAUACUAUACAACCUACUACCACA | 0.175 ± 0.014 | 0.0037 ± 0.0015
GGAGAGGAUACUAUUCAACCUACUAGCUCA | 0.063 ± 0.014 | 0.00239 ± 0.0015
GGAGACCAUACUAUACAACCUAGCUACCUCA | 0.0804 ± 0.012 | 0.00373 ± 0.0029
GGAGUGGAAAGUAUACAACCUACUACCUCA | 0.118 ± 0.0086 | 0.00841 ± 0.0043
GGAGUGGAUACUAUACAACCUACUAACCUCA | 0.133 ± 0.014 | 0.00634 ± 0.0027
GGAGUGGAUACAAUACAACCUACUACCACA | 0.111 ± 0.0093 | 0.00323 ± 0.0018
GGAGUGGAUACUAUACAACCUACUACAUCA | 0.0416 ± 0.0072 | 0.00707 ± 0.0031
GGAGACGAUACUAUAAAACCUACUACCUCA | 0.184 ± 0.013 | 0.00426 ± 0.0022
GGAGAGGAUACUAUACAACCUACUACGCUCA | 0.0912 ± 0.013 | 0.00523 ± 0.0019
GGAGACGAUACUAUACUACCUACAACCUCA | 0.181 ± 0.017 | 0.00176 ± 0.0015

Sequence | pre-steady-state target cleavage rate [1] | pre-steady-state target cleavage rate [2]
GGAGUGGAUCCUAUACAACCUACUACCUCA | 0.156 ± 0.027 | 0.111 ± 0.058
GGAGACGAUACUAUACAACCUAGCUACCUCA | 0.0598 ± 0.0083 | 0.00543 ± 0.0023
GGAGACCAUACUAUACAACCUACAACCUCA | 0.189 ± 0.024 | 0.00489 ± 0.0019
GGAGACCAUUCUAUACAACCUACUAGCUCA | 0.0909 ± 0.015 | 0.00323 ± 0.0026
GGAGAGGCUACUAUACAACCUACUACCUCA | 0.182 ± 0.017 | 0.0629 ± 0.022
GGAGACGAUUACUAUACAACCUACUACCUCA | 0.147 ± 0.0094 | 0.0159 ± 0.0066
GGAGACCUAUCUAUACAACCUACUACCGCA | 0.174 ± 0.021 | 0.0051 ± 0.0049
GGAGACCAUACUUACAACCUACUACCUCA | 0.0658 ± 0.012 | 0.00861 ± 0.0046
GGAGUGGAUAGUAUACAACCUACUACCUCA | 0.0868 ± 0.0069 | 0.00712 ± 0.0031
GGAGAGGAUACUAAACAACCUUCUACCUCA | 0.0108 ± 0.0026 | 0.00394 ± 0.0023
GGAGAGGAUACUUUACAACCUACUACCACA | 0.152 ± 0.015 | 0.0019 ± 0.0011
GGAGACCAUACUAUACAAGCUAGUACCUCA | 0.0775 ± 0.016 | 0.0032 ± 0.0027
GGAGACCAUAGAAUACAACCUACUACCUCA | 0.0281 ± 0.0057 | 0.00684 ± 0.0033
GGAGACGAUACUAUACCAACCUACUACCUCA | 0.0605 ± 0.013 | 0.0123 ± 0.0043
GGAGAGCAUACUAUACAACCUACUACCUGA | 0.112 ± 0.017 | 0.00603 ± 0.0027
GGAGAGGAUACUAUACAACCUACUUCCUCA | 0.0124 ± 0.0047 | 0.00514 ± 0.0026
GGAGACGAUAUCUAUACAACCUACUACCUCA | 0.0966 ± 0.013 | 0.00603 ± 0.0041
GGAGACCAUACUAUACAACCAACUUCCUCA | 0.00585 ± 0.003 | 0.00509 ± 0.0046
GGAGAGGAUACUAUACAACCUACUACCAGA | 0.0384 ± 0.0076 | 0.00451 ± 0.0018
GGAGACCAUACAAAACAACCUACUACCUCA | 0.0496 ± 0.014 | 0.00423 ± 0.0037
